# Calls of active or inactive are those of the source.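 How the source made its calls, unless noted: active means viability loss from added drug above about 55%, and viability with drug at most 40%, in both replicates (limit read from the data, passing the limit was not always enough); inconclusive means both conditions met in only one replicate; inactive means neither replicate meets both conditions.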
# What was measured:
# [1] = SK-BR-3 cell growth inhibitors, pilot screen, 24 h, human (AID 572;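 active means viability at or below 10% of carrier control in both of two separate runs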;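 further: compound exposure lasted between 18 and 24 h rather than exactly 24 h; 100% = carrier-treated control wells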); conditions: SK-BR-3 viability, CellTiter-Glo luminescence, at 10 µM, stronger effect = lower value
# [2] = HUVEC growth inhibition – cell-based, human, primary screen (AID 575;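 active means viability at or below 30% in both replicate assays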;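 further: 100% = median of untreated cell wells with 0.1% DMSO on each plate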); conditions: HUVEC proliferation, CellTiter-Glo luminescence, 72 h; at 10 µM; stronger effect = lower value
# [3] = reversal of MRP1-mediated doxorubicin resistance, pilot screen, H69AR cells, doxorubicin co-treatment (AID 601); conditions: CellTiter-Glo, 72 h, at 10 µM; for differential viability (reversal): stronger effect = higher value
# [4] = 384-well plate pilot, post-Golgi transport modulator project, inhibition of yeast transport mutant growth (AID 636; in the data active means inhibition above about 31%); conditions: absorbance 615 nm, about 18 h, stronger effect = higher value
# [5] = growth suppression of yeast trafficking mutant, preliminary HTS, modulators of trafficking downstream of Golgi apparatus project, 1536-format plate, OD 615 nm (AID 637; in the data active means inhibition above about 30%); conditions: yeast transport mutant growth, absorbance 615 nm, 18 h; stronger effect = higher value
# [6] = H69AR cells + 2 uM doxorubicin, measured here: viability with 2 uM doxorubicin, stronger effect = lower value
# [7] = H69AR cells, compound alone cytotoxicity
Structure (SMILES),viability [1],viability [2],differential viability (reversal) ([3]; H69AR cells + 2 uM doxorubicin),"viability [3, 6] [%]","viability [3, 7] [%]",inhibition [4],inhibition [5]
Cc1cccc(OCC(=O)Nc2cc(C)ccc2O)c1,105% (inactive),75.3% (inactive),-14% (inactive),51.4,37.4,-6.16% (inactive),0.18% (inactive)
COc1cc([C@@H]2c3cc4c(cc3[C@H](O)[C@H]3COC(=O)[C@H]23)OCO4)cc(OC)c1OC,101% (inactive),33.9% (inactive),-32.5% (inactive),63.7,31.2,-2.99% (inactive),-5.67% (inactive)
CCOC(=O)c1[nH]c(CSc2nnc(-c3ccc(OC)cc3)o2)c(C(=O)OCC)c1C,56% (inactive),72.3% (inactive),0.61% (inactive),37.4,38,-3.24% (inactive),-4.36% (inactive)
C=CCSc1nnc2n(CCc3ccccc3)c(=O)c3c4c(sc3n12)COC(C)(C)C4,124% (inactive),72.5% (inactive),33.1% (inactive),13.8,47,-4.38% (inactive),1.13% (inactive)
O=C(/C=C/c1ccccc1)c1ccccc1,107% (inactive),50.2% (inactive),-2.5% (inactive),4.56,2.06,1.95% (inactive),0.67% (inactive)
CCOC(=O)N1CCN(CC(=O)Nc2cc(C)nn2-c2nc3ccccc3s2)CC1,74% (inactive),57% (inactive),-1.56% (inactive),39.2,37.7,-0.39% (inactive),2.46% (inactive)
CCCSc1ccc2nc(NC(=O)OC)[nH]c2c1,95% (inactive),43.2% (inactive),-28.6% (inactive),48.9,20.3,-1.56% (inactive),0.17% (inactive)
CC(=O)O[C@]1(C(C)=O)CC[C@H]2[C@@H]3C=C(Cl)C4=CC(=O)CC[C@]4(C)[C@H]3CC[C@@]21C,104% (inactive),93.2% (inactive),-23.2% (inactive),54.4,31.2,-1.3% (inactive),-2.5% (inactive)
COC1=CC(=O)CC(C)C12Oc1c(Cl)c(OC)cc(OC)c1C2=O (stereo not drawn),100% (inactive),62.8% (inactive),-31.8% (inactive),50,18.1,-2.99% (inactive),-5.67% (inactive)
N#Cc1cc2c(nc1SCC(=O)Nc1sc3c(c1C#N)CCC3)CCCCC2,82% (inactive),79.5% (inactive),-16.5% (inactive),57.4,40.9,-7.84% (inactive),-8.91% (inactive)
COC(=O)C1=C(C)NC(C)=C(C(=O)OC)C1c1ccccc1[N+](=O)[O-],91% (inactive),46.7% (inactive),11.9% (inactive),2.41,14.3,1.04% (inactive),-2.67% (inactive)
CCOC(=O)Nc1ccc2c(c1)N(C(=O)CCN1CCOCC1)c1ccccc1S2,78% (inactive),97% (inactive),-11.3% (inactive),76,64.7,-5.07% (inactive),-2.55% (inactive)
CCCCc1oc2ccccc2c1C(=O)c1cc(I)c(OCCN(CC)CC)c(I)c1,91% (inactive),2.45% (active),-11.1% (inactive),12.4,1.29,100% (active),100% (active)
C=C1[C@@H](C)C2[C@H](Cc3ccccc3)NC(=O)[C@]23OC(=O)CC[C@H](O)CCC[C@H](C)C/C=C/[C@H]3[C@@H]1O (stereo partly drawn),95% (inactive),13.1% (active),-16.3% (inactive),48.2,31.9,-0.26% (inactive),0.67% (inactive)
Oc1c(Cl)cc(Cl)cc1Sc1cc(Cl)cc(Cl)c1O,143% (inactive),1.36% (active),0.46% (inactive),11,11.4,-0.78% (inactive),100% (active)
CC1Cc2ccccc2N1CC(=O)NC(=O)NCc1ccco1 (stereo not drawn),85% (inactive),89.6% (inactive),-30.2% (inactive),70.1,39.9,-0.27% (inactive),2.36% (inactive)
N=c1c(C(=O)NCc2ccccc2)cc2c(=O)n3ccccc3nc2n1Cc1ccco1,93% (inactive),79.2% (inactive),-13.5% (inactive),65.5,52.1,-4.25% (inactive),0.32% (inactive)
COc1ccccc1Nc1nc(N)nc(-c2cc3ccccc3o2)n1,91% (inactive),78.4% (inactive),-26.4% (inactive),75.7,49.3,-2.97% (inactive),-4.55% (inactive)
O=C(CC(SCCO)c1ccc2c(c1)OCO2)c1ccco1 (stereo not drawn),77.5% (inactive),95% (inactive),-17.8% (inactive),59.3,41.5,-7.57% (inactive),-3.65% (inactive)
